# Records with an inconclusive call do not appear. Entries that show only a call come without a potency. Activity calls are given as the source filed them. Calls follow the shape of the dose curve; as a rule, active = well fitted inhibition curve with a large enough effect; inconclusive = small, poorly fitted or top-dose-only effect; inactive = flat fitted curve, though single readings scatter.
# Legend:
# [1] = qHTS profiling for inhibitors of Plasmodium falciparum proliferation (AID 504749); also: nearly all actives have a fitted effect of over 60% in size; also: potency is read from the fitted curve at half-maximal effect; details: P. falciparum in erythrocytes, SYBR Green DNA, 72 h
# Method in brief: (§1)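 Quantitative HTS: compounds pinned into medium, infected erythrocytes added (0.3% parasitemia, 2.5% hematocrit), 72 h culture at 37 C under 5% CO2. Saponin/Triton lysis with SYBR Green I, overnight RT, then fluorescence read.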
# 3D7 = experiment: as above; details: P. falciparum in erythrocytes, SYBR Green DNA, 72 h; series mostly up to 28.7 µM
# Method in brief: as §1
# 7G8 = experiment: as above; details: P. falciparum in erythrocytes, SYBR Green DNA, 72 h; series mostly up to 28.7 µM
# Method in brief: as §1
# AA1029 = experiment: as above; details: P. falciparum in erythrocytes, SYBR Green DNA, 72 h; series mostly up to 28.7 µM
# Method in brief: as §1
# AS120 = experiment: as above; details: P. falciparum in erythrocytes, SYBR Green DNA, 72 h; series mostly up to 28.7 µM
# Method in brief: as §1
# ATS189 = experiment: as above; details: P. falciparum in erythrocytes, SYBR Green DNA, 72 h; series mostly up to 28.7 µM
# Method in brief: as §1
# ATS95 = experiment: as above; details: P. falciparum in erythrocytes, SYBR Green DNA, 72 h; series mostly up to 28.7 µM
# Method in brief: as §1
# C2A = experiment: as above; details: P. falciparum in erythrocytes, SYBR Green DNA, 72 h; series mostly up to 28.7 µM
# Method in brief: as §1
# [2] = qHTS for identification of novel therapeutic agents for treatment of microphthalmiaassociated transcription factor (MiT) renal cell carcinoma (RCC) (AID 1963991); details: CellTiter-Glo, 48 h, stronger effect = lower value
# Method in brief: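 Three TFE3-fusion RCC lines (UOK109, UOK124, UOK145), 500 cells/well in complete medium, were treated with MIPE 4.0 compounds for 48 hours at 37 C. Viability was by CellTiter-Glo luminescence, normalized to DMSO (100%) and empty wells (0%); curves fitted over 11 concentrations.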
# [3] = at 12.8 µM (top of the series), parasite line A
# [4] = at 12.8 µM (top of the series), parasite line B
# [5] = at 28.7 µM (top of the series), parasite line A
# [6] = at 28.7 µM (top of the series), parasite line B
SMILES,"activity, negative = inhibition [1, 3]","activity, negative = inhibition [1, 4]",Potency (3D7),Potency (7G8),Potency (AA1029),Potency (AS120),Potency (ATS189),Potency (ATS95),Potency (C2A),"activity, negative = inhibition [1, 5]","activity, negative = inhibition [1, 6]","z-score ([2]; TFE3-RCC UOK109 viability, measured here: UOK109 Z-AUC)","z-score ([2]; TFE3-RCC viability, measured here: UOK124 Z-AUC)","z-score ([2]; TFE3-RCC viability, measured here: UOK145 Z-AUC)",Potency ([1]; parasite line A),Potency ([1]; parasite line B)
COc1ccc(CN2CCNCC2)c(OC)c1OC,8.69% (inactive),4.48% (inactive),inactive,inactive,inactive,inactive,inactive,inactive,inactive,–,–,–,–,–,–,–
c1ccc2nc(N3CCNCC3)ccc2c1,–,–,inactive,inactive,inactive,inactive,inactive,inactive,inactive,16.1% (inactive),9.33% (inactive),–,–,–,–,–
NC(=O)OCCCc1ccccc1,–,–,inactive,inactive,inactive,inactive,inactive,inactive,inactive,-9.09% (inactive),10.5% (inactive),–,–,–,–,–
Cc1ccc(N=CN(C)C=Nc2ccc(C)cc2C)c(C)c1,–,–,inactive,inactive,inactive,inactive,inactive,inactive,inactive,5.73% (inactive),9.78% (inactive),–,–,–,–,–
O=C(O)c1nn(Cc2ccc(Cl)cc2Cl)c2ccccc12,–,–,inactive,inactive,inactive,inactive,inactive,inactive,inactive,-9.19% (inactive),-4.8% (inactive),0.154,0.856,-0.814,–,–
CC(C)NCC(O)c1ccc(N)c(C#N)c1 (centres undefined),–,–,inactive,inactive,inactive,inactive,inactive,inactive,inactive,10.9% (inactive),-9.32% (inactive),–,–,–,–,–
C[N+]1(CCC(C(N)=O)(c2ccccc2)c2ccccc2)CCCCC1,–,–,inactive,inactive,inactive,inactive,inactive,inactive,inactive,-14.5% (inactive),-9.8% (inactive),–,–,–,–,–
CCC(=O)O[C@H]1CC[C@H]2[C@@H]3CCC4=CC(=O)CC[C@]4(C)[C@H]3CC[C@]12C,4.77% (inactive),12.2% (inactive),inactive,inactive,inactive,inactive,inactive,inactive,inactive,–,–,–,–,–,–,–
COC(=O)C1=CCCN(C)C1,–,–,inactive,inactive,inactive,inactive,inactive,inactive,inactive,0.472% (inactive),19.4% (inactive),–,–,–,–,–
O=C(CCCN1CCC(n2c(=O)[nH]c3ccccc32)CC1)c1ccc(F)cc1,–,–,1000 nM (active),158 nM (active),3550 nM (active),2240 nM (active),1580 nM (active),3160 nM (active),–,–,–,–,–,–,3160 nM (active),3160 nM (active)
CNC(=O)NC(O)C(Cl)(Cl)Cl (centres undefined),–,–,inactive,inactive,inactive,inactive,inactive,inactive,inactive,0.151% (inactive),3.59% (inactive),–,–,–,–,–
CCN(Cc1ccc(Cl)nc1)/C(=C/[N+](=O)[O-])NC,–,–,inactive,inactive,inactive,inactive,inactive,inactive,inactive,8.19% (inactive),-9.95% (inactive),–,–,–,–,–
O=c1n(Cl)c(=O)n(Cl)c(=O)n1Cl,–,–,inactive,inactive,inactive,inactive,inactive,inactive,inactive,0.0387% (inactive),2.68% (inactive),–,–,–,–,–
